Reference: PubChem BioAssay AID540351 (The Scripps Research Institute Molecular Screening Center, 2011)
Values without a mark were called inactive. The rule behind the calls is not given here.

System: Phorbol Ester
Test: off-target receptor, channel and CYP panel, profiling panel, selectivity assay for S1P3 agonist project, biochemical, Ricerca HitProfilingScreen, CYP450 (AID 540351)
Details: Ricerca receptor/enzyme binding panel plus CYP450, at 30 µM, stronger effect = higher value

Structure (SMILES): O=C(c1cc(C2CC2)on1)N(C1CCCCC1)C1CCCCC1
- inhibition: -19%
